ChEMBL document CHEMBL3433997, “St. Jude Leishmania screening dataset” (2016)

Tests used:
Assay type in all cases: functional
[1] = target: Solute carrier family 2, facilitated glucose transporter member 1 (Homo sapiens) (UniProt P11166); assay: ST_JUDE_LEISH: Cytotoxicity at 2uM final concentration against transgenic Leishmania Mexicana promastigotes LmGLUT1 that are glucose transport deficient and complemented with the human glucose transporter GLUT1. Activity is measured by DNA content using SYBR green in vitro
Solute carrier family 2, facilitated glucose transporter member 1 (Homo sapiens), sequence (P11166 whole entry): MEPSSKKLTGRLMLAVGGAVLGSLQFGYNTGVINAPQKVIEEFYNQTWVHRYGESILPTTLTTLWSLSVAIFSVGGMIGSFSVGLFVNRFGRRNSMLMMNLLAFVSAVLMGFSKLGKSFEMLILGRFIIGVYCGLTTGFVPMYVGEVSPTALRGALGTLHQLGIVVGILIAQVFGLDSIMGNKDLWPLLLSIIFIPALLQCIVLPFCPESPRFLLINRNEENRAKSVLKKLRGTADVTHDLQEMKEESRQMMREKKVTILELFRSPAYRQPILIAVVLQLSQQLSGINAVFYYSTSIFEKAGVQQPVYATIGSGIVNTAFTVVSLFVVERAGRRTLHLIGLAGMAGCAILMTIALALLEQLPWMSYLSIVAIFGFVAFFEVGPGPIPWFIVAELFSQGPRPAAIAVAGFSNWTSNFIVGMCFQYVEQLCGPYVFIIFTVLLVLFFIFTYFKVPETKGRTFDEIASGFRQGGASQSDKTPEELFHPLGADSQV

[2] = target: Hexose transporter 1 (Plasmodium falciparum) (UniProt O97467); assay: ST_JUDE_LEISH: Cytotoxicity at 2uM final concentration against transgenic Leishmania Mexicana promastigotes LmPfHT that are glucose transport deficient and complemented with the Plasmodium falciparum hexose transporter. Activity is measured by DNA content using SYBR green in vitro
[3] = target: Glucose transporter (Leishmania mexicana) (UniProt O61059); assay: ST_JUDE_LEISH: Cytotoxicity at 2uM final concentration against transgenic Leishmania Mexicana promastigotes LmGT2 that are glucose transport deficient and complemented with the L. Mexicana glucose transporter 2. Activity is measured by DNA content using SYBR green in vitro

SMILES	inhibition [1] [%]	inhibition [2] [%]	inhibition [3] [%]
CCc1c(C)nc2nc(Cc3cccc(F)c3)nn2c1N1CCN(c2ccccn2)CC1	14.9	12	9.56
O=C(Nc1ccccc1)Nc1ccc(-n2ccc(C(F)(F)F)n2)cc1	2.55	2.63	-0.06
N#Cc1ccc(OCCN(Cc2ccccc2C(F)(F)F)c2ccc(C#N)c(C(F)(F)F)c2)cc1	10.1	9.42	8.53
NC(=O)c1cccc(C(=O)Nc2ccc(-c3cccc(-c4nc5cc(C(F)(F)F)ccc5[nH]4)c3)cc2)c1	0.39	-0.82	-2.19
CCNc1cc(C(=O)N[C@@H](Cc2ccccc2)[C@H](O)CNCCc2ccccc2)cc(N2CCCC2=O)c1	0.28	1.31	0.88
COc1cc(CCON2C(N)=NC(N)=NC2(C)C)cc(OC)c1OC	2.34	0.73	1.04
O=c1nc2[nH]c3ccccc3n2c(=O)[nH]1	3.69	2.18	3.41
CC(C)(C)c1ccc(CNC(=O)c2ccc(CNC3CCC(N)CC3)s2)cc1 (centres undefined)	-0.19	0.91	0.31
Cc1cc(NCCCCCCN)nc(Nc2ccc(Cl)cc2)n1	5.87	5.27	-0.67
Cn1nccc1C(=O)NCCNCc1cccc(-c2ccc(-c3nc4cc(C(F)(F)F)ccc4[nH]3)cc2)c1	-3.3	-1.43	-2.04
N=C(NCc1ccc(O)cc1)Nc1nc(-c2ccc(OCCCn3ccnc3)cc2)cs1	1.63	0.11	-3.09
N#CN1CC[C@@H](OC(=O)N[C@@H]2C[C@H]2c2ccccc2)C1	8.37	7.38	4.43
C[C@H](Cc1ccc(OCCCCCCOc2ccc(C[C@@H](C)NC(=O)[C@H](O)c3cccc(Cl)c3)cc2)cc1)NC[C@H](O)c1cccc(Cl)c1	7.21	5.41	4.7
O=C(Cc1c[nH]cn1)Nc1cccc(-c2ccc(-c3nc4cc(C(F)(F)F)ccc4[nH]3)cc2)c1	3.54	3.75	1.97
OCC1CCN(Cc2ccc(-c3ccc(-c4nc5ccccc5[nH]4)cc3)cc2)CC1	6.11	5.06	5.45
COc1ccccc1C1CCN(C2CCC(NC(=O)/C=C/c3ccc4c(c3)OC(F)(F)O4)CC2)CC1 (centres undefined)	4.33	4.26	1.28
COc1cccc(-c2nn(C)c3sc(C(=O)Nc4cccnc4)cc23)c1	0.24	-1.97	-0.35

SMILES	inhibition [1] [%]	inhibition [2] [%]	inhibition [3] [%]
Cc1cc(Nc2ccc(Cl)cc2)n2nc(C(F)(F)F)nc2n1	0.02	0.17	0.13
Cc1ccccc1-c1nc2c(CN3CCC(O)(c4ccccc4)CC3)c(O)ccc2[nH]1	11.5	8.82	8.8
O=C(NC1CCCCC1)c1csc(C2CCCN(C(=O)c3ccc(O)c(-c4cccc(C(F)(F)F)c4)c3)C2)n1 (centres undefined)	0.87	1.44	-0.33
COc1cc2nc(N3CCC(CNC(=O)c4ccc(-c5ccc(C(=O)N(C)C)cc5)cc4)CC3)nc(N)c2cc1OC	1.96	0.11	1.75
CC1(C)N=C(N)N=C(N)N1c1ccc(Cl)c(Cl)c1	-1.25	0.49	3.04
CC(C)CCN1CCCN(Cc2cccc(C(=O)Nc3ccc(C(C)(C)C)cc3)c2)CC1	3.18	0.18	2.78
Cc1cccc(NC(=O)c2ccc(C(=O)NC3CCN(CC4CCCCC4)CC3)cc2)c1	4.08	7.67	4.8
Cc1ccccc1OCCCc1c(C)nc(N)nc1N	3.68	9.06	0.82
Cc1[nH]c(CNCCCNc2cc(=O)c3ccccc3[nH]2)c(Br)c1Br	0.62	1.85	-0.49
O=C(N[C@H]1CCN(Cc2ccc(OC3CCN(Cc4ccccc4)CC3)c(Br)c2)C1)c1ccc(Cl)c(Cl)c1	-0.92	2.97	0.77
COc1ccc(-c2cccc(CNCc3ccc(F)cc3)c2)cc1S(=O)(=O)NCCN1CCCC1	7.5	8.55	6.87
CCNc1cc(C)nc(Nc2ccc(NC(=O)c3c(F)cccc3Cl)cc2)n1	10.6	11	2.56
CS(=O)(=O)Nc1cccc(-c2cnc3[nH]cc(-c4ccc(C(=O)O)cc4)c3c2)c1	0.37	0.36	3.74
COc1cc2c(cc1OC)CN(CCc1ccc(NC(=O)c3cc4cc(Cl)ccc4[nH]3)cc1)CC2	8.2	0.43	1.46
CCc1cc2c3c(N)nc(N)nc3ccc2n1C(CC)CC	71.2	72.7	65.2
O=C(Nc1cccc(-c2cccc(-c3nc4ccccc4[nH]3)c2)c1)c1ccoc1	7.02	5.63	3.82
